# Experimental data as given in publication PMC5540273 (PLoS ONE, 2017).
# Assays:
# Conditions in all cases: concentration: 1 μM, replicates: in singlicate; n = 1
# [1] = tested on: TLK2
# [2] = tested on: TNIK
# [3] = tested on: TNK1
# [4] = tested on: TNK2
# [5] = tested on: TNNI3K
# [6] = tested on: T1, TRKA
# T1 construct: gene NTRK1
# [7] = tested on: TRKB
# [8] = tested on: T2, TRKC
# T2 construct: gene NTRK3
# [9] = tested on: TRPM6
# [10] = tested on: TSSK1B
# [11] = tested on: TSSK3
# [12] = tested on: TTK
# [13] = tested on: TXK
# [14] = tested on: TYK2(JH1domain-catalytic)
# [15] = tested on: TYK2(JH2domain-pseudokinase)
# [16] = tested on: TYRO3
# [17] = tested on: ULK1
# [18] = tested on: ULK2
# [19] = tested on: ULK3
# [20] = tested on: T3, VEGFR2
# T3 construct: gene KDR
# 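Also: KINOMEscan kinase panel screen.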
smiles,measurement,setting,value
COc1ccc(Nc2ncc(C#N)c(Nc3ccccc3C(N)=O)n2)cc1N1CCN(C)CC1.Cl [GSK1558669],%Inh,[1],99.6%
same,%Inh,[2],99.3%
same,%Inh,[3],100%
same,%Inh,[4],94.8%
same,%Inh,[5],82%
same,%Inh,[6],100%
same,%Inh,[7],94.8%
same,%Inh,[8],94.6%
same,%Inh,[9],46%
same,%Inh,[10],89%
same,%Inh,[11],79%
same,%Inh,[12],99.5%
same,%Inh,[13],84%
same,%Inh,[14],99.8%
same,%Inh,[15],99.7%
same,%Inh,[16],35%
same,%Inh,[17],100%
same,%Inh,[18],100%
same,%Inh,[19],100%
same,%Inh,[20],100%
CC(C)(C)n1cnc2c(N)ncnc21 [SKF-97359],%Inh,[1],2%
same,%Inh,[2],0%
same,%Inh,[3],16%
same,%Inh,[4],40%
same,%Inh,[5],0%
same,%Inh,[6],74%
same,%Inh,[7],47%
same,%Inh,[8],18%
same,%Inh,[9],3%
same,%Inh,[10],0%
same,%Inh,[11],45%
same,%Inh,[12],0%
same,%Inh,[13],0%
same,%Inh,[14],21%
same,%Inh,[15],1%
same,%Inh,[16],0%
same,%Inh,[17],0%
same,%Inh,[18],0%
same,%Inh,[19],0%
same,%Inh,[20],0%
N#Cc1ccc(-c2cc(-c3c[nH]nc3-c3ccccn3)ccn2)cc1 [GW693028],%Inh,[1],0%
same,%Inh,[2],75%
same,%Inh,[3],0%
same,%Inh,[4],12%
same,%Inh,[5],31%
same,%Inh,[6],0%
same,%Inh,[7],4%
same,%Inh,[8],16%
same,%Inh,[9],0%
same,%Inh,[10],16%
same,%Inh,[11],8%
same,%Inh,[12],3%
same,%Inh,[13],6%
same,%Inh,[14],1%
same,%Inh,[15],28%
same,%Inh,[16],24%
same,%Inh,[17],6%
same,%Inh,[18],0%
same,%Inh,[19],6%
same,%Inh,[20],0%
COc1ccc(S(=O)(=O)NC2CCN(c3cc(C)nc(Nc4cccc(C#N)c4)n3)CC2)cc1.O=C(O)C(F)(F)F [GSK1653539],%Inh,[1],0%
same,%Inh,[2],0%
same,%Inh,[3],0%
same,%Inh,[4],8%
same,%Inh,[5],0%
same,%Inh,[6],7%
same,%Inh,[7],0%
same,%Inh,[8],0%
same,%Inh,[9],0%
same,%Inh,[10],0%
same,%Inh,[11],0%
same,%Inh,[12],0%
same,%Inh,[13],0%
same,%Inh,[14],0%
same,%Inh,[15],6%
same,%Inh,[16],0%
same,%Inh,[17],0%
same,%Inh,[18],0%
same,%Inh,[19],23%
same,%Inh,[20],0%
Cc1cccc(Cn2ccn3c(=O)cc(N4CCOCC4)nc23)c1 [GSK2297542],%Inh,[1],5%
same,%Inh,[2],0%
same,%Inh,[3],0%
same,%Inh,[4],23%
same,%Inh,[5],2%
same,%Inh,[6],0%
same,%Inh,[7],0%
same,%Inh,[8],12%
same,%Inh,[9],33%
same,%Inh,[10],0%
same,%Inh,[11],17%
same,%Inh,[12],62%
same,%Inh,[13],0%
same,%Inh,[14],0%
same,%Inh,[15],26%
same,%Inh,[16],8%
same,%Inh,[17],2%
same,%Inh,[18],0%
same,%Inh,[19],10%
same,%Inh,[20],0%
